Target: alpha-synuclein (aSyn) WT (human, UniProt P37840 1-140)
Assay: RNA Bind-n-Seq
Details: ssRNA

Sequence	binding signal
GGGAUGUGUGGG	60.2 enrichment score
GGGUGGGCGGAU	43.8 enrichment score
AGUGGCGGAGGG	43.8 enrichment score
GGAGGUGGUGGA	46.4 enrichment score
GGGAGCGGGGGA	46.4 enrichment score
GUGGGGAGGAAG	46.4 enrichment score
AGGGGUUUUGGG	43.8 enrichment score
UGGGUUUGGGGG	46.4 enrichment score
AGUGGGGGGGUG	43.8 enrichment score
UGGGGUGGGAGU	46.4 enrichment score
GGGCUGGGAGUG	41.1 enrichment score
CGGGUGGGAUGG	43.8 enrichment score
GGCAGGCUGUGG	41.1 enrichment score
UGGAUGGCGGGG	43.8 enrichment score
GGGGAGUGGAUG	49.1 enrichment score
GGGGGGCUGAGG	43.8 enrichment score
GGGUGUUGGUUG	43.8 enrichment score

Sequence	binding signal
UGGGGAGUGGGU	51.8 enrichment score
UGGGGUAUUGGG	43.8 enrichment score
UUGGGCGGGUAG	49.1 enrichment score
AGGGGGGAGCAG	49.1 enrichment score
GGUGUGGGUGUG	51.8 enrichment score
GAGGCGGGAGGG	43.8 enrichment score
GGUGGGUUUGGG	65.9 enrichment score
GUGGGGGUGGAU	60.2 enrichment score
GCGGGAUGGGGG	43.8 enrichment score
GGCGGGGGGUGA	43.8 enrichment score
UGUGGGCGGGAG	54.6 enrichment score
UGAUGGGGGUGG	43.8 enrichment score
AGGGGGAUGUGG	54.6 enrichment score
AGUUGGUGGUGG	46.4 enrichment score
GGGGGUGGCAGA	43.8 enrichment score
GAGGUGGUAGGG	57.4 enrichment score
